# Laboratory results from PubChem BioAssay AID449762 (Southern Research Specialized Biocontainment Screening …, 2010).
# Among all 330,000 compounds or so, about 1,900 (0.58%) were called active. Another 4% or so got no clear call; they are omitted. These entries were drawn from the full list. Results with a measured potency or affinity are listed apart. A number with no mark means an inactive call. Cut-off read from the data, not from the text of the source: inconclusive = inhibition above about 70% without an active follow-up result; inactive = below that.
# Experiment: M. tuberculosis growth inhibition, HTS (AID 449762);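 note: bacterial growth assessed after seven days of incubation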
# Conditions: M. tuberculosis H37Rv growth inhibition, 7H9 media; at 25 µM; hits give high values
row,Compound,inhibition [%]
1,COc1ccc(C2COc3cc(O)ccc3C2)c(OC)c1O (stereo not given),-7.8
2,CCCSc1nnc(CSc2nc3nc(C)cc(C)n3n2)o1,6.82
3,CCCCSc1nnc(CSc2nc3nc(C)cc(C)n3n2)o1,-4.57
4,CC1Cn2c(nc3sc4c(c3c2=O)CCC4)N1CCO (stereo not given),3.69
5,Cc1ccc(C(=O)N2CCN(c3ccc(C(F)(F)F)cn3)CC2)cc1,-8.18
6,O=C(c1ccccn1)N1CCN(c2ccc(C(F)(F)F)cn2)CC1,-9.2
7,CS(=O)(=O)N(CC(=O)Nc1ccc(C(N)=O)cc1)C1CCCCC1,0.92
8,CN(CC(=O)Nc1cccc(F)c1)C(=O)CCN1C(=O)C2CC=CCC2C1=O (stereo not given),-7.97
9,Cc1ccc(C(=O)N2CCC3(CC2)NCCc2[nH]cnc23)cc1,0.45
10,CCOC(=O)c1c(-c2ccccc2)c2cc(OC)ccc2n1CCCN(C)C,47.1
11,Cn1c(=O)c(C(=O)NNC(=O)c2ccccc2Cl)c(O)c2ccccc21,53.6
12,Cn1c(=O)c(C(=O)NNC(=O)c2ccccc2Br)c(O)c2ccccc21,45.1
13,Cc1ccc(C(=O)N/C(=C\c2cccs2)c2nc3ccccc3[nH]2)cc1,-6.82
14,Cc1ccc(C(=O)N/C(=C\c2cccnc2)c2nc3ccccc3[nH]2)cc1,-7.38
15,CC(C)[C@@]1(c2ccc(Cl)cc2)ON(c2ccccc2C(F)(F)F)C1=O,-3.69
16,CCn1c(C)c(C)c2cc(C(=O)NCCCN3CCCC3)ccc21,-0.8
17,O=C(NC(=S)Nc1nc2c(s1)CCCC2)c1ccccc1,2.45
18,O=C(Nc1nc2c(s1)CCCC2)Oc1ccccc1,-2.24
19,O=C(COc1ccc([N+](=O)[O-])cc1)N/N=C/c1cc([N+](=O)[O-])ccc1N1CCOCC1,3.18
20,CCC(C)NC(=O)CNC(=S)N(Cc1ccccc1)Cc1cccnc1 (stereo not given),-7.33
21,Cc1ccc(NCC(O)C(O)C(O)CO)cc1C (stereo not given),-7.11
22,COc1ccc(N(C(=O)/C=C/C(=O)Nc2cc(C)on2)C(C(=O)NC2CCCC2)c2ccccc2C)cc1 (stereo not given),40
23,Cc1cc(NC(=O)CCC(=O)N(c2ccccc2)C(C(=O)NC2CCCC2)c2ccccc2C)no1 (stereo not given),0.1
24,CCCCCn1c(CCC(=O)Oc2ccccc2OC)nc2c1c(=O)[nH]c(=O)n2CCCC,4.88
25,COc1ccccc1CNC(=O)COC(=O)c1ccccc1SCC(=O)N1CCCC1,1.81
